# Results filed as inconclusive are left out. A call without a number means that no potency is given here. Calls of active or inactive are those of the source. The call rests on the fitted dose curve; in most records, active means well fitted curve in the direction sought with a large enough effect in the repeat runs; inconclusive means weak or mixed curves; inactive means no such curve, though single readings can be large; an effect the other way counts as inactive or inconclusive.
# Key:
# [1] = qHTS assay to identify small molecule agonists of the RXR signaling pathway - cell viability counter screen (AID 1159529); details: RXR-alpha-bla HEK293T viability, CellTiter-Glo, 16 h; series mostly up to 76.8 µM;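 further: HEK 293T cells carrying an RXR-alpha UAS beta-lactamase reporter; nearly all actives have a fitted effect of over 50% in size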
# Procedure, shortened: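 Steps: seed RXR-alpha-UAS-bla HEK 293T cells in assay medium containing 2% charcoal-stripped FBS; incubate 5 hr; add compounds in DMSO; incubate 16 hr at 37 C; after the bla read, add CellTiter-Glo and read luminescence at 30 min.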
# [2] = qHTS assay to identify small molecule antagonists of the retinoid acid receptor (RAR) signaling pathway - cell viability counter screen (AID 1159551); details: C3RL4 cells viability, ATP luminescence (CellTiter-Glo), 6 h; series mostly up to 92.4 µM; further: nearly all actives have a fitted effect of over 35% in size
# Procedure, shortened: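 Viability of C3RL4 cells is quantified from ATP by luminescence after 6 h treatment at 37 C with compounds and 1 uM retinol.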
# [3] = qHTS assay to identify small molecule agonists of the retinoic acid receptor (RAR) signaling pathway (AID 1159553); details: C3RL4 RARE luciferase reporter, agonist, 6 h; series mostly up to 73.3 µM
# Procedure, shortened: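 Compounds dissolved in DMSO were pinned onto C3RL4 cells seeded the previous day, and plates were held 6 hr at 37 C. RARE-driven luciferase output was then read by luminescence.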
# [4] = qHTS assay to identify small molecule antagonists of the retinoic acid receptor (RAR) signaling pathway (AID 1159552; further: nearly all actives have a fitted effect of over 50% in size; further: potency means the concentration at half of the fitted maximal effect); details: C3RL4 RARE luciferase reporter, retinol-stimulated, 6 h; series mostly up to 92.4 µM
# Procedure, shortened: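 Retinol at 1 uM final stimulated RARE-luciferase expression in C3RL4 cells exposed to test compounds for 6 hr at 37 C. Reduced luminescence, read 30 min after detection reagent, indicated pathway antagonism.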
Compound,Potency [1],Potency [2],Potency [3],Potency [4]
BrCC(Br)C1CCC(Br)C(Br)C1 (stereo unspecified),inactive,inactive,inactive,
O=C(O)C1(c2ccc3c(c2)OC[C@H](Cc2ccc(-c4ccccc4)cc2)[C@H]3O)CCCC1,,inactive,inactive,inactive
CCOP(=S)(OCC)Oc1cc(Cl)c(Br)cc1Cl,,inactive,inactive,inactive
NCCCNCCCN,,inactive,,
COC(=O)C(C)N(C(=O)Cc1ccccc1)c1c(C)cccc1C (stereo unspecified),,inactive,,inactive
C[C@]12CC[C@H]3[C@@H](CCC4=CC(=O)CC[C@@H]43)[C@@H]1CC[C@@H]2OC(=O)CCC1CCCCC1,inactive,inactive,inactive,
CCC(C)(NC(=O)c1cc(Cl)c(C)c(Cl)c1)C(=O)CCl (stereo unspecified),,,,4.89 µM (active)

# Source: PubChem BioAssay (Tox21)
